Source: PubChem (National Center for Advancing Translational Sciences (NCATS))
Tau fibril ThT – inhibitors of human tau fibril formation, thioflavin T binding. 270,000 compounds, 2.1% hits. Potency, µM (titrated, usually from 57.4 µM), actives largely listed as inhibitors. recombinant tau K18 P301L, heparin-induced fibrillization, ThT fluorescence; further: nearly all actives have a fitted effect of over 55% in size
Target sequence (P10636 561-689 P618L limits assumed): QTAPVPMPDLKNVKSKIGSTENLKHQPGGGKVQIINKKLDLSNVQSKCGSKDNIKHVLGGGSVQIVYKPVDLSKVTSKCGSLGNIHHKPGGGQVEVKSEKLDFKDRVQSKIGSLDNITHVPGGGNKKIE
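K18 P301L tau (15 uM + 0.24 uM Alexa 594-tagged), heparin 20 uM, NaOAc pH 7, 6 h 37 C; ThT 30 uM, 1 h RT, ex 450/em 510 nm.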
Tau fluor cs – counter-screen for tau fibril formation inhibitors. tau K18 P301L (four-repeat tau fragment) Alexa594 fluorescence, heparin fibrillization. Potency, µM (series often up to 57.7 µM). 280,000 compounds, 0.93% hits. AID 1463; further: nearly all actives have a fitted effect of over 55% in size
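Human K18 P301L tau (15 uM unlabeled plus 0.24 uM Alexa 594-labeled, final) in 100 mM sodium acetate pH 7 was mixed with compound and 20 uM heparin and incubated 6 hr at 37 C.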
Tau FP inhib – blocks human tau fibril formation measured by polarization; P10636; K18 P301L tau heparin fibrillization, Alexa594 FP, 6 h; Potency, µM (doses to about 57.7 µM), usual class: inhibitors; 280,000 compounds, 0.39% hits; AID 1468; further: nearly all actives have a fitted effect of over 55% in size
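Recombinant K18 P301L […], labeled with Alexa 594 at 0.24 uM over 15 uM unlabeled; heparin inducer 20 uM final; 37 C, 6 hr; FP endpoint.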
Sfp inh – inhibitors of Bacillus subtilis Sfp phosphopantetheinyl transferase. Q9F4F7. 310,000 compounds, 3.5% hits. Potency, µM, actives largely listed as inhibitors. Biochemical Sfp PPTase activity, qHTS. AID 1490;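 further: the enzyme is Sfp with the accession as filed and its product quenches rhodamine fluorescence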
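Buffer: 50 mM Hepes-Na pH 7.6, 10 mM MgCl2, 0.01% Nonidet P-40, 0.01% BSA. Enzyme 15 nM, pre-exposed to compound 15 min; substrates then added and fluorescence change tracked over 30 min.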
Coupling enz – coupling enzyme interference in Giardia aldolase counter-screen; 290,000 compounds, 0.67% hits; activity change, negative = inhibition, % at 58.2 µM, hits read low; coupling enzyme system counterscreen, AmpLite Red fluorescence; in the data active means activity change below about -30%
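Compounds tested against the coupling enzymes alone at 57.5 uM final; readout was AmpLite Red fluorescence (525/598 nm) after 20 min at RT.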
Of the large screens only hits and unclear results are named; the others gave an inactive call; ! = a repeat was not active; [ ] = remark or other dose. Most compounds without a hit are left out; they make up all but 5.2% or so of the library. Unless noted, the call rests on the fitted dose curve; in most records, active means well fitted curve in the direction sought with a large enough effect; inconclusive means small, poorly fitted or top-dose-only effect, or another doubt; inactive means no such curve, though single readings can be large; an effect the other way counts as inactive or inconclusive.

CCN1/C(=C/c2cc[n+](CCCS(=O)(=O)[O-])c3ccccc23)Sc2ccccc21	Tau fibril ThT inconclusive
CN1CCN(/N=C/c2ccc(-c3ccc([N+](=O)[O-])cc3Cl)o2)CC1	Tau fibril ThT 11µM, Tau fluor cs inconclusive
COc1cc(N=C2C(=O)N3c4c(cccc42)C(C)=CC3(C)C)cc(OC)c1	Tau fibril ThT inconclusive
COc1ccc(-c2nc3sc(CCNS(=O)(=O)c4c(C)cc(C)cc4C)c(C)n3n2)cc1	none (no result: Sfp inh, Coupling enz)
COc1ccc(-c2nc3ccc(NS(=O)(=O)c4ccc(C)cc4)cc3o2)cc1	Tau fluor cs 16µM[quencher] (no result: Sfp inh, Coupling enz)
Cc1ccc(-c2nn(-c3ccccc3)cc2C(N)=O)o1	Sfp inh inconclusive
CCCCC1=CC2=C(c3ccco3)C(=O)C(C)(OC(=O)c3ccc(OC)cc3)C(=O)C2=CN1Cc1ccco1 (centres undefined)	Tau fibril ThT 8.9µM!, Sfp inh 45µM
CCOC(=O)c1c(S(=O)(=O)NCC(=O)Nc2ccc(C)c(N(C)C)c2)c(C)n(C)c1C	none (no result: Sfp inh, Coupling enz)
COc1ccccc1NC(=O)Cn1c(=O)n(-c2ccc(C)cc2)c(=O)c2c1cnn2C	none (no result: Sfp inh, Coupling enz)
CCc1ccc(CNC(=O)CSCc2cnn(-c3ccccc3)c2-n2cccc2)cc1	Tau fibril ThT inconclusive (no result: Sfp inh, Coupling enz)
Cc1ccc(CNC(=O)C23CN(Cc4ccccc4)CC2C(c2ccc([N+](=O)[O-])cc2)=NO3)cc1 (centres undefined)	Sfp inh 40µM
CCC(C)(C)n1nnnc1C(c1ccc(O)c(OC)c1)N1CCN(c2nc3ccccc3s2)CC1 (centres undefined)	Tau fibril ThT inconclusive, Sfp inh 40µM
N#Cc1ccc(CN2CCC3(CC2)CCN(C(=O)c2ccco2)CC3)cc1	none (no result: Tau fibril ThT, Tau fluor cs, Tau FP inhib)
COc1ccc(/C=N/Nc2nc(=O)[nH]nc2C)cc1[N+](=O)[O-]	Tau fibril ThT inconclusive, Sfp inh inconclusive
COc1cc(O)c(C(CC(=O)N2CCN(c3ccccc3)CC2)c2ccc(N(C)C)cc2)c(OC)c1 (centres undefined)	Sfp inh 89µM!
O=c1c2c(-c3ccco3)csc2nc(SCc2cn3cccnc3n2)n1-c1ccccc1	Tau fibril ThT inconclusive, Sfp inh 18µM
COc1ccccc1C(=O)Nc1ccc(-c2cc(C(F)(F)F)nn2-c2ccccc2)cc1	Tau FP inhib inconclusive (no result: Sfp inh, Coupling enz)
COc1cc2cc(CNc3ccccc3)c(=O)n(CC(=O)Nc3ccccc3)c2cc1OC	Tau fibril ThT inconclusive, Tau fluor cs inconclusive (no result: Sfp inh, Coupling enz)
N#Cc1c(Nc2ccccc2Cl)s[nH]c1=O	Tau fibril ThT 7.9µM, Tau fluor cs inconclusive, Tau FP inhib 8.9µM, Sfp inh 4µM
CN(C(=O)CSc1nc2ccc(NC(=O)c3ccc(F)cc3)cc2s1)c1ccccc1	Tau fluor cs inconclusive, Tau FP inhib inconclusive (no result: Sfp inh, Coupling enz)
CC(C)(CC(=O)O)CC(=O)Nc1ccccc1Oc1ccccc1	none
CC1(C)Cc2c(c(-c3ccco3)[nH]c(=O)c2C#N)CS1	Tau fibril ThT inconclusive, Tau FP inhib inconclusive, Coupling enz -42.6
COc1ccccc1NS(=O)(=O)c1cc(NC(C)=O)ccc1N1CCCCC1	Tau fluor cs inconclusive, Sfp inh 45µM
O=C(N/N=C/c1sc2ccccc2c1O)c1cccc2ccccc12	Tau fibril ThT 10µM, Tau fluor cs inconclusive
c1ccc(CN2CCN(c3nc(-c4ccccc4)nc(-n4ccnc4)n3)CC2)cc1	Tau fibril ThT inconclusive, Tau FP inhib inconclusive, Sfp inh 31.6µM
O=C(c1cnccn1)N1CCC2(CCN(Cc3ccncc3)CC2)CC1	none (no result: Tau fibril ThT, Tau fluor cs, Tau FP inhib)
CCNC(=O)CC1C(=O)N(c2ccc(F)cc2)C(=O)N1CCOC (centres undefined)	none (no result: Sfp inh, Coupling enz)
COc1ccccc1-c1cn[nH]c1-c1ccc(OCc2ccc(F)cc2)cc1O	Tau fluor cs 10µM[quencher], Tau FP inhib inconclusive
O=C(O)c1ccc(-c2nc(-c3ccc(Cl)cc3Cl)cs2)cc1	none
CC(=O)c1c(C)[nH]c(C(=O)Nc2ccc(C)c(S(=O)(=O)Nc3ccc(C)cc3C)c2)c1C	Tau fluor cs 22µM[quencher], Tau FP inhib inconclusive
COc1ccc(NC(=O)c2ccco2)cc1NC(=O)c1cccc(C)c1OC	Tau fibril ThT inconclusive (no result: Sfp inh, Coupling enz)
O=C1/C(=C/c2ccc([N+](=O)[O-])cc2)CCc2ccccc21	Tau fibril ThT inconclusive
CC(=O)Nc1ccc(-c2cc(-c3ccc(NC(C)=O)cc3)nc(-c3ccc(NC(C)=O)cc3)n2)cc1	Tau FP inhib inconclusive
CCOc1ccc(C(c2nnnn2C(C)(C)C)N2CCN(C(=O)c3ccco3)CC2)cc1 (centres undefined)	none (no result: Tau fibril ThT, Tau fluor cs, Tau FP inhib)
CCC(C)(C)NC(=O)CN(C(=O)CCC(=O)Nc1cc(C)ccn1)c1ccc2c(c1)OCO2	none
Cc1ccccc1Nc1cc(C(=O)NC2CCC(C)CC2)c2ccccc2n1 (centres undefined)	none (no result: Sfp inh, Coupling enz)
CCOC(=O)c1c(NC(=O)COc2cccc(C(F)(F)F)c2)sc2c1CCC(C)C2 (centres undefined)	Tau fibril ThT inconclusive (no result: Sfp inh, Coupling enz)
Cc1ccc(C(=O)CSc2nsc(C)c2C#N)cc1	Tau fibril ThT inconclusive, Sfp inh 20µM
C#CC(C)(CC)NC(=O)Cn1nnc(-c2ccc(OCc3ccccc3F)cc2)n1 (centres undefined)	none (no result: Sfp inh, Coupling enz)
COC(=O)C1=C(C)N(Cc2ccccc2)C(=NCc2cccc(C(F)(F)F)c2)N[C@H]1c1cccc(F)c1	Sfp inh 56µM (no result: Tau fibril ThT, Tau fluor cs, Tau FP inhib)
CC(=O)OCOC(c1ccc2ccccc2c1)P(=O)(OCOC(C)=O)OCOC(C)=O (centres undefined)	none (no result: Coupling enz)
Cc1c(C(=O)N(C)C)sc2c1c(=O)n(-c1ccc(Cl)c(Cl)c1)c(=O)n2Cc1ccc(F)cc1	none (no result: Sfp inh, Coupling enz)
O=C(c1cnc(N2CCCCC2)c2ccccc12)N1CCN(c2cccc(Cl)c2)CC1	none (no result: Sfp inh, Coupling enz)
Cc1ccc(NC(=O)CN2C(=O)c3cccnc3Sc3ccccc32)cc1C	none (no result: Sfp inh, Coupling enz)
Cc1ccc2c(c1)c1c3n2CCCNC3CCC1 (centres undefined)	none
CCc1c2c(nc3c(C(C)C)cccc13)-c1cccc(=O)n1C2	Tau fibril ThT inconclusive, Sfp inh 50µM
NC(=O)c1ccc(NC(=O)COC(=O)c2c3c(nc4ccccc24)/C(=C\c2cccs2)CCC3)cc1	Tau fluor cs inconclusive, Tau FP inhib 4.5µM
CC(=O)Nc1ccc(-c2ccc(NC(C)=O)cc2)cc1	none
Brc1ccc(C2=Nn3c(Cn4nnc5ccccc54)nnc3SC2)cc1	Sfp inh 28µM
FC(F)Oc1ccc(NC(=S)Nn2cnnc2)cc1	Tau fibril ThT inconclusive, Sfp inh 22µM
COc1ccc(Cn2c(CNS(=O)(=O)c3ccc(Cl)s3)nc3cccnc32)cc1	none (no result: Sfp inh, Coupling enz)
O=C(Cc1cc(=O)[nH][nH]1)N/N=C/C(Cl)=C/c1ccccc1	Tau fibril ThT 2.8µM, Tau fluor cs inconclusive, Tau FP inhib inconclusive
